DT40 TDP1 no CPT: qHTS for Inhibitors of human tyrosyl-DNA phosphodiesterase 1 (TDP1): qHTS in cells in absence of CPT. Potency, µM (series often up to 46.2 µM), for inactives: at the highest dose activity change, negative = growth inhibition, actives largely listed as inhibitors. DT40 Tdp1-/- hTDP1 cells, no CPT, ATP luminescence, 48 h. AID 686978, 2013. 420,000 compounds, 15% hits; note: potency is the fitted concentration of half-maximal effect; nearly all actives have a fitted effect of over 55% in size
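Seeded 400 DT40-hTDP1 cells/well (vehicle DMSO, no 20 nM CPT); pinned compounds; ≥48 hr at 37 °C; CellTiter-Glo luminescence as viability measure.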
IL1B secr inh: inhibitors of inflammasome signaling (IL-1 beta secretion). THP-1 LPS/ATP IL-1B secretion, AlphaLISA, 16 h; hits give low values. activity change, % at 57.5 µM. 360,000 compounds, 4.7% hits; in the data active = activity change below about -50%; inconclusive = mostly about -30% to -49%
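THP-1 cells pretreated 1 hr with compounds (up to 57.5 uM final), then stimulated with LPS (250 ng/mL final) plus ATP (1.25 mM final); secreted IL-1B measured by AlphaLISA after 16 hr, decreased signal indicating inhibition.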
ELG1 DNA repair: inhibitors of ELG1-dependent DNA repair in HEK293T cells. Potency, µM (titrated, usually from 46.1 µM), inactives show at the highest dose activity change, negative = inhibition, actives largely listed as inhibitors. AID 504467. 330,000 compounds, 2.3% hits. HEK293T ELG1-luciferase reporter, luminescence, 16 h; DNA damage induced by 5-fluorouridine; note: potency is the fitted concentration of half-maximal effect; nearly all actives have a fitted effect of over 55% in size
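Overnight (16 hr) co-exposure of 2,000 cells/well to 5-fluorouridine and compound at 37 °C preceded detection. Luciferase was quantified via ONE-Glo luminescence; loss of signal denotes inhibition.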
HT1080NT lethal: kills 2HG-producing HT-1080-NT fibrosarcoma cells. HT-1080-NT fibrosarcoma viability, CellTiter-Glo ATP luminescence, 48 h. Potency, µM (titrated, usually from 46.1 µM), for the others: at the top dose activity, negative = less viability, hits mostly cytotoxic. 360,000 compounds, 1.6% hits. AID 686970;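 note: NT is the 2HG producing partner of a matched IDH1 knockdown line; potency is the fitted concentration of half-maximal effect; 0% = DMSO-treated cells and -100% = media-only wells without cells; nearly all actives have a fitted effect of over 55% in size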
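Viability of the 2HG-overproducing fibrosarcoma line after 48 hours of compound exposure at 37 degrees C was determined by luminescence with CellTiter-Glo, and concentration-effect curves were then fitted and categorized.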
DT40 TDP1 CPT: DT40-hTDP1 cell growth loss with CPT; Potency, µM (doses to about 46.2 µM), without a hit: top-dose activity change, negative = growth inhibition, actives largely listed as inhibitors; 420,000 compounds, 12% hits; chicken DT40 Tdp1-/-;hTDP1 cells + 20 nM CPT, ATP luminescence, 48 h; AID 686979; note: potency is the fitted concentration of half-maximal effect; nearly all actives have a fitted effect of over 55% in size
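Cell growth measured by CellTiter-Glo luminescence after a minimum 48 h, 37 C compound exposure with 20 nM CPT in Tdp1-knockout DT40 cells stably expressing hTDP1, seeded 400/well; qHTS titration format.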
HT1080 IDH1KD tx: toxicity to HT-1080 IDH1 knockdown cells (counter line) | AID 686971 | Potency, µM (top dose mostly 46.1 µM), for inactives: top-dose activity, negative = toxicity, most hits filed as cytotoxic | 360,000 compounds, 2% hits | HT-1080 IDH1 knockdown viability, ATP luminescence, 48 h;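 note: potency is the fitted concentration of half-maximal effect; 0% = DMSO wells and -100% = cell-free medium wells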
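Using the IDH1-knockdown HT-1080 line run in the same batch and compound series as the NT line, viability after 48 h at 37 °C was determined by CellTiter-Glo luminescence and expressed as % activity.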
Numbers without * were called inactive; [ ] = dose if it differs, or a comment. Rows were chosen to be rich in hits. Some 19% of all compounds tested hit in one or more screens of this group. Unless noted, calls come from the whole dose curve; as a rule, active = well fitted curve in the direction sought with a large enough effect; inconclusive = small, poorly fitted or top-dose-only effect, or another doubt; inactive = no such curve, though single readings can be large; an effect the other way counts as inactive or inconclusive. Unless noted, % is set by controls: 0 for no effect and ±100 for the full control effect.

`CCN(CC)c1ccc(/C=C2\C=Cc3ccccc32)cc1` gave DT40 TDP1 no CPT 18µM* and DT40 TDP1 CPT inconclusive.
`Cc1ncc2c(c1CNC(=O)c1ccc3c(c1)OCO3)CCN(C(=O)c1ccc3ccccc3c1)C2` gave DT40 TDP1 no CPT -19% and DT40 TDP1 CPT 7%[9.04 µM].
Screening COc1ccc(OCC(=O)OCc2cc(=O)n3nc(C4CC4)sc3n2)cc1 returned DT40 TDP1 no CPT -21% and DT40 TDP1 CPT 1%.
COc1ccc(CNC(=O)C2(c3cccs3)CCOCC2)cc1 was read as DT40 TDP1 no CPT -28% and DT40 TDP1 CPT -3%.
Cc1ccc(C)c(NC(=O)c2cccc(Oc3ccc([N+](=O)[O-])cc3Cl)c2)c1 was read as DT40 TDP1 no CPT 16µM*, IL1B secr inh inconclusive, ELG1 DNA repair -17%, HT1080NT lethal -5%, DT40 TDP1 CPT inconclusive and HT1080 IDH1KD tx -4%.
For COC(=O)c1sccc1NC(=O)C1CCCCC1C(=O)O (centres undefined) the results were DT40 TDP1 no CPT -1%, IL1B secr inh 34, ELG1 DNA repair 19%, HT1080NT lethal -1%, DT40 TDP1 CPT 3% and HT1080 IDH1KD tx 3%.
`Cc1cc(NC(=O)c2cc3cccc([N+](=O)[O-])c3[nH]2)ccc1F` gave DT40 TDP1 no CPT 21µM*, IL1B secr inh -20, ELG1 DNA repair inconclusive, HT1080NT lethal inconclusive, DT40 TDP1 CPT inconclusive and HT1080 IDH1KD tx -28%.
Cc1ccc(-n2ncc(C(=O)NCc3ccccc3)c2C2CCN(C(=O)OC(C)(C)C)CC2)cc1 was read as DT40 TDP1 no CPT inconclusive and DT40 TDP1 CPT 21µM*.
Screening Cc1cnc(C)c(-c2cccc3c2OC(CNC(=O)c2cc(C)on2)C3)n1 (centres undefined) returned DT40 TDP1 no CPT -7% and DT40 TDP1 CPT -1%[9.04 µM].
COc1ccc(C#Cc2cccc(-c3nc(C(=O)N4CCN(C)CC4)cc4c3[C@H](CCO)N(S(=O)C(C)(C)C)C4)c2)cc1OC (some centres undefined) was read as DT40 TDP1 no CPT -21%, IL1B secr inh -19, HT1080NT lethal 28%, DT40 TDP1 CPT -29% and HT1080 IDH1KD tx -1%.
Screening O=C(CSc1ncnc2c1cnn2-c1ccc(F)cc1)NCC1CCCO1 (centres undefined) returned DT40 TDP1 no CPT inconclusive, IL1B secr inh -17, ELG1 DNA repair 15%, HT1080NT lethal -4%, DT40 TDP1 CPT inconclusive and HT1080 IDH1KD tx -6%.
`Cc1ccc(S(=O)(=O)N2CCCC2C(=O)NCc2ccccc2F)cc1` (centres undefined) gave DT40 TDP1 no CPT 8%, IL1B secr inh 11, ELG1 DNA repair -7%, HT1080NT lethal 5%, DT40 TDP1 CPT 6% and HT1080 IDH1KD tx 7%.
For CCOc1ccccc1N1CCN(CC(=O)N(C)CC(=O)Nc2ccccc2CC)CC1 the results were DT40 TDP1 no CPT -20%, IL1B secr inh -7, HT1080NT lethal 1%, DT40 TDP1 CPT -8% and HT1080 IDH1KD tx -3%.
Screening Cc1ccc(S(=O)(=O)Nc2ccc3c4c(cccc24)CC3)c(C)c1 returned DT40 TDP1 no CPT 13µM*, IL1B secr inh 45, HT1080NT lethal 21µM*, DT40 TDP1 CPT 15µM* and HT1080 IDH1KD tx 10µM*.
Screening CCCN(CCC)C(=O)c1nn(C)c2c1CSc1ccc(C)cc1-2 returned DT40 TDP1 no CPT 18µM* and DT40 TDP1 CPT inconclusive.
Screening CC(NC(=O)C(=O)N1CCCCC1)C(c1cccs1)N1CCN(c2ccccc2)CC1 (centres undefined) returned DT40 TDP1 no CPT -27%, IL1B secr inh 10, ELG1 DNA repair 10%, HT1080NT lethal 1%, DT40 TDP1 CPT -29% and HT1080 IDH1KD tx 6%.
`COc1ccc(C(=O)c2cn(CC(=O)Nc3cc(OC)cc(OC)c3)c3ccc(OC)cc3c2=O)cc1` gave DT40 TDP1 no CPT inconclusive and DT40 TDP1 CPT -10%.
`COc1ccc(NC(=O)C2c3ccccc3OCC(=O)N2CCc2ccccc2)cc1` (centres undefined) gave DT40 TDP1 no CPT -21%, IL1B secr inh 33, HT1080NT lethal 10%, DT40 TDP1 CPT -11% and HT1080 IDH1KD tx 7%.
COc1cc(=O)n2c(c1C(=O)NCc1ccco1)CCN(Cc1cccc(C(F)(F)F)c1)CC2 was read as DT40 TDP1 no CPT -1% and DT40 TDP1 CPT 17%[9.04 µM].
For Cc1ccc(C(=O)Nc2sc3c(c2C(=O)O)CCCCC3)o1 the results were DT40 TDP1 no CPT 15µM*, IL1B secr inh 0, ELG1 DNA repair 3%, HT1080NT lethal 21µM*, DT40 TDP1 CPT inconclusive and HT1080 IDH1KD tx 18µM*.
NC(=S)NC(c1ccccc1)c1ccncc1 (centres undefined) was read as DT40 TDP1 no CPT 9%, IL1B secr inh 16, HT1080NT lethal inconclusive, DT40 TDP1 CPT -1% and HT1080 IDH1KD tx 7%.
Screening CC1=C(C(=O)Nc2ccc(C)cc2C)C(c2ccccc2[N+](=O)[O-])n2ncc(C(=O)Nc3ccccc3)c2N1 (centres undefined) returned DT40 TDP1 no CPT 26µM* and DT40 TDP1 CPT inconclusive.
COc1cc(/C=C/C(=O)c2ccc(NS(=O)(=O)c3ccc(C)cc3)cc2)ccc1OC(F)F was read as DT40 TDP1 no CPT 18µM*, IL1B secr inh -93*, ELG1 DNA repair inconclusive, HT1080NT lethal inconclusive, DT40 TDP1 CPT inconclusive and HT1080 IDH1KD tx inconclusive.
C[C@@H]1CC=C[C@H]2[C@H]1C(=O)N(Cc1ccccc1)[C@H]2c1ccc(-c2ccc(N(C)C)cc2)cc1F was read as DT40 TDP1 no CPT 12µM*, IL1B secr inh 0, ELG1 DNA repair inconclusive, HT1080NT lethal inconclusive, DT40 TDP1 CPT 21µM* and HT1080 IDH1KD tx inconclusive.
Screening COc1cc(OC)c(OC)cc1/C=C/c1cc(C(F)(F)F)[nH]c(=O)n1 returned DT40 TDP1 no CPT -27%, IL1B secr inh -7, ELG1 DNA repair 8%, HT1080NT lethal 6%, DT40 TDP1 CPT 9% and HT1080 IDH1KD tx 4%.

Bioassay records: PubChem BioAssay, National Center for Advancing Translational Sciences (NCATS)
